Screening results: PubChem, National Center for Advancing Translational Sciences (NCATS)
SMN2 splice up – increases expression of the SMN2 splice variant | HEK293 SMN2-luciferase splicing reporter, luminescence, 30-36 h | Potency, µM (highest dose often 46.1 µM), for the others: at the top dose activity change, positive = activation, most hits filed as activators | actives 2.8% (n = 210,000) | AID 1458; also: % of control where 0% means no effect; nearly all actives have a fitted effect of over 55% in size
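HEK293 cells carry an SMN2 […]–luciferase reporter in which exon 7 inclusion puts luciferase in frame. Cells were plated 10-12 h before compound addition, then incubated 30-36 h at 37C. ONE-Glo luminescence was read; sodium butyrate at 4.5 mM final served as control.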
Luc counter – counter-screen: inhibitors of Kinase-Glo firefly luciferase; Q27757; Kinase-Glo luciferase, ATP luminescence, 8 min; Potency, µM (doses to about 38.3 µM), for inactives: at the highest dose activity change, negative = inhibition, most hits filed as inhibitors; actives 0.28% (n = 200,000); also: % is scaled to controls: 0 for no effect and ±100 for the full control effect; nearly all actives have a fitted effect of over 60% in size
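Kinase-Glo luciferase light output from ATP and luciferin was measured with 10 uM ATP, within the enzyme's linear range. Buffer: 50 mM imidazole pH 7.2, 50 mM KCl, 7 mM MgCl2, 0.01% Tween 20, 0.05% BSA; luminescence read after 8 min at ambient temperature.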
Rab9 promoter act – Rab9 promoter activation. Huh7 Rab9 promoter-luciferase reporter, luminescence, 24 h. Potency, µM (series often up to 9.22 µM), without a hit: at the highest dose activation, negative = inhibition, hits mostly activators. actives 2.8% (n = 320,000). AID 485297; also: % of control where 0% means no effect; nearly all actives have a fitted effect of over 60% in size
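Steps: seed 1500 Huh7 Rab9-luc cells per well, rest 2 h at 37 °C; add compound in DMSO; incubate 24 h; add luciferase reagent, 10 min ambient; read luminescence.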
FLuc modulator – counter-screen for miR-21 project: firefly luciferase inhibitors or activators; purified FLuc, Km substrates, luminescence inhibition; actives 6.9% (n = 360,000); AID 588342; Potency, µM (titrated, usually from 57.5 µM), for the others: top-dose activity change, negative = inhibition, usual class: inhibitors; P08659;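 also: plate controls were vehicle for no effect and reference inhibitor for full effect; nearly all actives have a fitted effect of over 55% in size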
Target sequence (P08659 whole entry, looked up): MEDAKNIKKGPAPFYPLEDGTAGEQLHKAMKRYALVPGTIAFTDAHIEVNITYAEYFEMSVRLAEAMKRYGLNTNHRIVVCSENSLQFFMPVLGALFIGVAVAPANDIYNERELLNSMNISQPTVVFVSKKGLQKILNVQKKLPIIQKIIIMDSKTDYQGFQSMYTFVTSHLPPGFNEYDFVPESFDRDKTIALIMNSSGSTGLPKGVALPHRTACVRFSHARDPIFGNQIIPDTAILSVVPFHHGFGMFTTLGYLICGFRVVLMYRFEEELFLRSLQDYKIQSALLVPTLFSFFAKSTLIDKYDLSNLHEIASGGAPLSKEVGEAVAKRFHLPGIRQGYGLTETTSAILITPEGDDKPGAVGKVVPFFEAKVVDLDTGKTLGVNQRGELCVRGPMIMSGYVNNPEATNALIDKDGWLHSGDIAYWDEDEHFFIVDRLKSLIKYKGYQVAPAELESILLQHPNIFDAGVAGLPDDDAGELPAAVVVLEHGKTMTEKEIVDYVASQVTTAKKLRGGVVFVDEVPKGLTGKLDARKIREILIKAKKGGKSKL
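Purified P. pyralis luciferase, 10 nM final, with Km-level 10 uM D-luciferin and 10 uM ATP in 50 mM Tris acetate pH 7.5, 10 mM Mg acetate, 0.01% Tween-20, 0.05% BSA; 6-point qHTS titration about 60 µM downward; luminescence read.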
ELG1 genotox – genotoxicity induction in ELG1-luciferase HEK293T cells. HEK293T ELG1-luciferase reporter, luminescence, 16 h. Potency, µM (doses to about 46 µM), for the others: at the highest dose activity change, positive = activation, most hits filed as activators. actives 1.3% (n = 330,000); also: % of control where 0% means no effect; nearly all actives have a fitted effect of over 60% in size
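HEK293T cells expressing luciferase-tagged ELG1 were treated with compound or DMSO for 16 hr at 37°C. Luciferase activity was then read after 30 min with ONE-Glo at room temperature; rising signal flags genetic stress.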
NPC1 promoter act – activates the NPC1 promoter | Huh7 NPC1 promoter luciferase reporter, 24 h | Potency, µM (series often up to 9.22 µM), for the others: at the top dose activation, hits mostly activators | actives 2.4% (n = 320,000); also: % of control where 0% means no effect; nearly all actives have a fitted effect of over 60% in size
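Stable NPC1-promoter luciferase Huh7 line; cpd (DMSO) 24 h, 37 °C, 5% CO2; Amplite luciferase reagent 10 min RT; luminescence readout. qHTS format.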
* marks the source's active call; other numbers are inactive results; [ ] = remark or other dose. Shown are actives, neighbours in structure and some others; about 7.4% of the full set was active somewhere. Calls follow the shape of the dose curve; as a rule, active = well fitted curve in the direction sought with a large enough effect; inconclusive = small, poorly fitted or top-dose-only effect, or another doubt; inactive = no such curve, though single readings can be large; an effect the other way counts as inactive or inconclusive. Potency is read from the fitted curve at half-maximal effect.

How did CCOc1ccc2nc(NC(=O)CSc3nnc(-c4ccncc4)n3CC3CCCO3)sc2c1 (stereo unspecified) do in these assays?
SMN2 splice up: 12.7%; Luc counter: 1.0%; Rab9 promoter act: inconclusive; FLuc modulator: 2.39µM*; ELG1 genotox: inconclusive; NPC1 promoter act: inconclusive

Results for COc1ccc(C(=O)Cc2cc(OC)c(OC)cc2[N+](=O)[O-])cc1 ?
SMN2 splice up: inconclusive; Luc counter: -0.9%; Rab9 promoter act: inconclusive; FLuc modulator: 9.53µM*; ELG1 genotox: 14.7%; NPC1 promoter act: inconclusive

Results for O=C(Nc1ccc(O)cc1)c1cccc(Oc2ccc([N+](=O)[O-])cc2)c1 ?
Luc counter: 0.4%; Rab9 promoter act: -2.1%; FLuc modulator: -3.2%; ELG1 genotox: -8.7%; NPC1 promoter act: -6.0%

Results for Cc1sc2nc(SCC(=O)Nc3ccccc3F)[nH]c(=O)c2c1C ?
Rab9 promoter act: -0.1%; FLuc modulator: -1.1%; ELG1 genotox: 16.0%; NPC1 promoter act: -5.1%

What do the screens show for `O=C1NC(c2ccc(Cl)cc2)Nc2ccccc21` (stereo unspecified)?
Luc counter: -0.1%; Rab9 promoter act: 0.7%; FLuc modulator: 0.9%; ELG1 genotox: -0.1%; NPC1 promoter act: -10.5%

Results for COc1ccc(-c2coc3cc(O)ccc3c2=O)cc1 ?
SMN2 splice up: 11.2µM*; Luc counter: -7.3%

What do the screens show for `CCc1nnc(NS(=O)(=O)c2ccc(NC(=O)/C=C/c3ccc(F)cc3)cc2)s1`?
SMN2 splice up: 1.3%; Luc counter: 2.8%; Rab9 promoter act: -1.2%; FLuc modulator: inconclusive; ELG1 genotox: 4.4%; NPC1 promoter act: -6.4%

Results for O=C(COC(=O)c1cccs1)NCCC1=CCCCC1 ?
SMN2 splice up: inconclusive; Luc counter: -6.4%; Rab9 promoter act: 8.2%; FLuc modulator: 19µM*; ELG1 genotox: -0.9%; NPC1 promoter act: -1.4%

What do the screens show for `C[n+]1cc[nH]c1SCC(=O)c1ccccc1`?
SMN2 splice up: 20.8%; Luc counter: -25.0%; Rab9 promoter act: inconclusive; FLuc modulator: 23.9µM*; ELG1 genotox: 18.4µM*; NPC1 promoter act: inconclusive

Results for O=S(=O)(Nc1cccc(-c2ccc(N3CCOCC3)nn2)c1)c1ccc(F)cc1F ?
FLuc modulator: 7.57µM*

What do the screens show for `Cc1ccc(C(=O)Nc2cccc(-c3ccc(N4CCOCC4)nn3)c2)cc1[N+](=O)[O-]`?
Rab9 promoter act: 3.16µM*; FLuc modulator: inconclusive; ELG1 genotox: inconclusive; NPC1 promoter act: inconclusive

What do the screens show for `C=CCC(C)(O)c1cccc(Br)c1` (stereo unspecified)?
SMN2 splice up: 0.1%; Luc counter: -0.2%

What do the screens show for `O=C(O)CSc1n[nH]c(=O)[nH]c1=O`?
SMN2 splice up: -8.7%[9.22 µM]; Luc counter: -3.8%[7.66 µM]

Results for Cc1cccc(Cn2c(SCc3ccc(C(=O)NCCc4ccccc4)cc3)nc3cccnc32)c1 ?
FLuc modulator: -14.1%

How did O=Cc1ccccc1OCc1ccc2c(c1)OCO2 do in these assays?
Rab9 promoter act: 12.0%; FLuc modulator: 1.35µM*; ELG1 genotox: 13µM*; NPC1 promoter act: 13.4%

What do the screens show for `N/C(=N\OC(=O)c1ccc(Cl)c([N+](=O)[O-])c1)c1ccccc1`?
Rab9 promoter act: 27.9%; FLuc modulator: 12µM*; ELG1 genotox: 12.9%; NPC1 promoter act: -4.8%

What do the screens show for `NCc1ccc(C(=O)O)cc1`?
SMN2 splice up: -10.3%[9.22 µM]; Luc counter: -1.7%[7.66 µM]

What do the screens show for `CSc1ccccc1OCc1cc(C(=O)N2CCN(C3CCCC3)C(=O)C2)no1`?
Rab9 promoter act: inconclusive; FLuc modulator: 16.9µM*; ELG1 genotox: inconclusive; NPC1 promoter act: inconclusive

What do the screens show for `Cn1c(N)c(C(=O)c2cc(-c3ccncc3)nc3ccccc23)c(=O)n(C)c1=O`?
SMN2 splice up: 11.7%; Luc counter: -11.9%; Rab9 promoter act: 0.5%; FLuc modulator: 23.9µM*; ELG1 genotox: inconclusive; NPC1 promoter act: -1.9%

How did Cc1ccc(NC(=O)CCOc2ccccc2)cc1 do in these assays?
Rab9 promoter act: 3.55µM*; FLuc modulator: 13.5µM*; ELG1 genotox: inconclusive; NPC1 promoter act: inconclusive

Results for O=C(CCc1nnc(CCCCc2ccccc2)o1)N(CCO)Cc1ccccc1 ?
Rab9 promoter act: -2.3%; FLuc modulator: -5.1%; ELG1 genotox: -1.6%; NPC1 promoter act: -2.5%

How did O=c1c2ccccc2ncn1-c1ccc2c(c1)OCCO2 do in these assays?
SMN2 splice up: 1.7%; Luc counter: -4.4%; Rab9 promoter act: 2.82µM*; FLuc modulator: inconclusive; ELG1 genotox: inconclusive; NPC1 promoter act: inconclusive

What do the screens show for `Cc1ccc2c(=O)c(C(=O)c3ccccc3)cn(CC(=O)Nc3ccc4c(c3)OCCO4)c2n1`?
FLuc modulator: 2.7%

How did O=C(Cn1ccc([N+](=O)[O-])n1)N1CCCc2ccccc21 do in these assays?
SMN2 splice up: 9.6%; Luc counter: 1.2%; Rab9 promoter act: -2.3%; FLuc modulator: 16.9µM*; ELG1 genotox: inconclusive; NPC1 promoter act: 2.1%

What do the screens show for `O=C(N/N=C/c1cccc([N+](=O)[O-])c1O)c1cccs1`?
SMN2 splice up: -63.4%; Luc counter: -6.6%; Rab9 promoter act: -1.3%; FLuc modulator: 13.5µM*; ELG1 genotox: 0.2%; NPC1 promoter act: -5.6%

Results for CC(=O)C1=C(O)C=C2Oc3c(C(C)=O)c(O)c(C)c(O)c3C2(C)C1=O (stereo unspecified) ?
SMN2 splice up: -1.4%; Luc counter: -0.5%

What do the screens show for `Cc1nn(-c2ccccc2)c2c1cc1c(=O)[nH]c(=O)nc-1n2-c1cccc(C(F)(F)F)c1`?
SMN2 splice up: -1.7%; FLuc modulator: -6.3%

What do the screens show for `CC(=O)N1CCCc2cc(S(=O)(=O)N(C)CC(=O)Nc3ccc(Cl)cc3C)ccc21`?
FLuc modulator: -10.9%

How did COc1ccccc1N=Nc1c(C)[nH][nH]c1=O do in these assays?
Rab9 promoter act: 0.8%; FLuc modulator: inconclusive; ELG1 genotox: 3.9%; NPC1 promoter act: -1.7%

Results for CCCOc1cccc(-c2nnc(NC(=O)c3ccco3)s2)c1 ?
Rab9 promoter act: 19.8%; FLuc modulator: 26.9µM*; ELG1 genotox: inconclusive; NPC1 promoter act: -6.5%
